Data taken from PubChem BioAssay AID1566 (Sanford-Burnham Center for Chemical Genomics, 2009).
Out of some 290,000 compounds screened, about 1,800 (0.62%) were called active. Cut-off read from the data, not from the text of the source: active = inhibition above about 50%; inactive = the rest. What follows is part of a selection rich in actives, with near analogues and random picks from the rest.

Assay: inhibition of NOD2-driven NF-kB reporter – cell-based, luminescence, uHTS, HEK293 (AID 1566)
Conditions: HEK293 NOD2/NF-kB luciferase reporter, at 4 µM, hits give high values

inhibition, active:
CCOC(=O)c1c(-c2ccc(C)cc2)csc1NC(=O)CCSc1nnc2ccccn12 53.9%
CC(O)c1cccc(NC(=O)Nc2cccc(NC(=O)Nc3cccc(C(C)O)c3)c2)c1 (centres undefined) 73.1%
CCC(=O)NC(c1ccc(C)cc1)c1ccc2cccnc2c1O (centres undefined) 70%
CCCc1nnc(NC(=O)CCC(=O)N2CCN(Cc3ccc(Cl)cc3)CC2)s1 53.2%
COc1cccc(-c2nc3c(c(SCC(=O)N4CCOCC4)n2)Cc2c(CO)cnc(C)c2O3)c1 52.5%
Cc1cc(C(=O)COC(=O)c2ccccc2O)c(C)n1Cc1cccs1 89.6%
COC(=O)c1ccc(NC(=O)c2cccc(N3C(=O)C4C5C=CC(C6CC56)C4C3=O)c2)cc1 (centres undefined) 58.5%
CC1CC(C)CN(C(=O)c2nn(C)c3c2CSc2ccccc2-3)C1 (centres undefined) 51.5%
C(=N\Nc1ccc2ccccc2n1)/c1ccc2c(c1)OCCO2 67.8%

inhibition, inactive:
CN1CCN(C(=S)c2cn(Cc3ccccc3F)c3ccccc23)CC1 2.8%
O=C(CCl)Nc1cccc(Oc2cnccn2)c1 -47.8%
CCCCOCC(O)CN1CCN(C(C)=O)CC1 (centres undefined) 10.9%
CCCCCn1ccc(=N)cc1 31.1%
C/C(=C\c1ccccc1)CN1CCN(Cc2ccc(C)o2)C(CCO)C1 (centres undefined) -6.3%
CN(C)C1(CNC(=O)C2CCN(S(=O)(=O)c3cc(Cl)ccc3Cl)CC2)CCCCC1 -8.8%
COc1cccc(CNC(=O)CCNC(=O)C2CCN(S(=O)(=O)c3ccc(F)cc3)CC2)c1 9%
C/C(=N\NC(=O)NC1CCCCC1)c1ccco1 -11.6%
CC1CN(CCOc2ccc(Cl)c(Cl)c2)CC(C)O1 (centres undefined) -27.9%
Cc1ccc(NC(=O)N(Cc2ccco2)Cc2cc3cc(C)cc(C)c3nc2Cl)cc1 -17.3%
COCc1cc(C)nc(SCC(=O)Nc2ccccc2N2CCOCC2)c1C#N 40%
CCn1c(=O)c(=O)[nH]c2cc(C(=O)NC(C)c3ccc(S(N)(=O)=O)cc3)ccc21 (centres undefined) -19.7%
CCCn1c(=O)c(C(=O)Nc2cnccn2)c(O)c2ccccc21 -10.4%
Nc1cc(=O)[nH]c(SCC(=O)Nc2cccc([N+](=O)[O-])c2)n1 0.5%
COC(=O)c1sc(N2C(=O)C(O)=C(C(=O)c3ccc(C)o3)C2c2ccco2)nc1C (centres undefined) 39.6%
CC1(C)CC(=O)C=C(N2CCN(C3=CC(=O)CC(C)(C)C3)CC2)C1 -10.7%
CC(=O)Nc1cc2c(=O)n(Cc3ccccc3)c(C)nc2cc1N1CCOCC1 9.5%
CC(C)(C)OC(=O)N1CCC(c2cc(=O)n3[nH]c(-c4ccc(Cl)cc4)cc3n2)CC1 8%
O=C(NC1CCCc2ccccc21)c1ccc([N+](=O)[O-])cc1 (centres undefined) 1.7%
Cc1ncc(CO)c(/C=N/NC(=O)c2ccc(O)cc2)c1O -8.9%
Cc1ccc(C)c(C(=O)CN2C(=O)c3ccccc3S2(=O)=O)c1 -15%
CCCN(CCC)S(=O)(=O)c1ccc(C(=O)NNc2nc(-c3ccccc3)c3cc(Br)ccc3n2)cc1 -5%
COC(=O)c1ncn(C2OC(COC(C)=O)C(OC(C)=O)C2OC(C)=O)n1 (centres undefined) 18.8%
CC(=O)C1=C(O)C(=O)N(c2nccs2)C1c1ccccc1 (centres undefined) -1.4%
c1ccc(-c2noc(-c3ccncc3)n2)nc1 -43.2%
N/C(=N\c1nc(CSc2ccc(Cl)cc2)cc(=O)[nH]1)Nc1ccccc1C(F)(F)F 2.8%
N#CC12CCCCC1CC1CCCCC1(C#N)N2N (centres undefined) 1.8%
COc1cc(CC(=O)Nc2ccc3c(c2)CCC3)cc(OC)c1OC 24.2%
O=C(Oc1cccc2cccnc12)c1cccc([N+](=O)[O-])c1 11.2%
Cc1cc(C)c(S(=O)(=O)N2CCCOC2CNC(=O)C(=O)NCc2ccco2)c(C)c1 (centres undefined) 15%
Cc1csc(Nc2ccccc2C(F)(F)F)n1 -3.5%
CCCCCc1ccc(-c2ccc(/C=C/C(N)=O)cc2)nc1 -57.2%
COc1ccc(-c2ncccc2O)cc1 -2.7%
CC1(C)Cc2c(c(-c3ccco3)nc3sc4c(NCCO)ncnc4c23)CO1 16.6%
O=C1CCCN1CCCNS(=O)(=O)c1ccc(Br)cc1 6.2%
COc1ccc(CCC(=O)NNC(=O)c2cc(Cl)ccc2OC)cc1 -4.6%
Cn1c(C(=O)N2CCN(c3ccc(F)cc3)CC2)cc2ccccc21 1.5%
CC(=O)Nc1ccc(NC(=O)CSc2nc3nc(-c4cccs4)cc(C(F)(F)F)c3c(=O)[nH]2)cc1 5.7%
CN1C/C(=C/c2cccnc2)C(=O)/C(=C/c2cccnc2)C1 10.1%
Cc1ccc(NC(=O)c2cc3ccccc3o2)cc1S(=O)(=O)N(C)C -98.2%
Cc1ccc(OCC(=O)c2cc(C)n(C)c2C)c([N+](=O)[O-])n1 32.9%
CCCCC(CC)CNC(=O)c1cc2ccccc2c(=O)o1 (centres undefined) 9.7%
Cc1c(C(=O)N2CCN(c3ccccn3)CC2)sc2ncnc(N3CCOCC3)c12 -1.8%
CC1(CC(=O)N/N=C/c2ccc(-c3ccc(C(=O)O)cc3)o2)OCCO1 17.9%
COc1ccc(C)cc1NS(=O)(=O)c1ccc(-c2cnc(C3CC3)o2)cc1 27.1%
COc1ccc(-c2cc(=O)oc3cc(OC(C)C(=O)O)ccc23)cc1 (centres undefined) -5.9%
CC(=O)Oc1cccc(NC(=O)c2ccc3c(c2)C(=O)N(CC(C)C)C3=O)c1 -7.8%
COc1cc(CC(=O)NCC2CCCCC2)cc(OC)c1OC -1.9%
O=C(Nc1ccc(N2CCCCC2)cc1)c1cccnc1Cl -2.2%
C=CCNC(=S)NNC(=O)COc1ccc2cc(Br)ccc2c1 -39.9%
COc1ccc(OC)c(NC(=O)C2CC(=O)N(c3ccccc3)C2)c1 (centres undefined) -11.1%
Cc1ccc(CC(=O)Nc2ccc(C(=O)N3CCCCC3)cc2)cc1 0.3%
O=C1c2[nH]nc(-c3ccccc3O)c2C(c2cccc(O)c2)N1Cc1ccco1 (centres undefined) 24.7%
O=C(Nc1cccc2ccccc12)C1CCN(C(=O)NCc2ccccc2)CC1 -12.5%
COc1ccc(N2CC(C(=O)N3CCN(c4ccccc4OC)CC3)CC2=O)cc1 (centres undefined) 12.7%
COc1ccc(Nc2nc3ccccc3nc2NS(=O)(=O)c2cccs2)cc1 37.8%
Cc1cccc(NC(=O)NCc2ccc3c(c2)cc(C)n3C)c1 10.6%
Cc1cc(OCC(=O)Nc2ccncc2)ccc1Br 38.2%
CCOC(=O)Cc1ccc(NC(=O)c2ccc([N+](=O)[O-])cc2)cc1 -1.9%
Cc1nc2sccn2c(=O)c1S(=O)(=O)Nc1ccc(N2CCOCC2)c(Cl)c1 33.7%
O=C(COc1ccc(S(=O)(=O)NCc2ccccc2)cc1)NCC1CCCO1 (centres undefined) -3%
CSc1nc(N)c2c(C)c(C)sc2n1 -1.2%
COc1ccc(OC)c(Cc2nnc(CCC(=O)NCc3nc4ccccc4s3)o2)c1 5.2%
CSc1ccccc1OCc1cc(C(=O)N2CCSCC2)no1 -40.6%
O=C(c1ccc(Sc2cccc(Cl)c2)c([N+](=O)[O-])c1)N1CCN(c2ccccn2)CC1 9.4%
COc1ccc(/C=N/n2cnc3c([nH]c4ccc(F)cc43)c2=O)cc1CN1CCCC1 12.1%
Cc1occc1-c1nnc(SCC(=O)O)n1-c1ccccc1 -13.8%
CCCCn1c(=O)c(CCC(=O)OCC(=O)Nc2cccc3ccccc23)nc2ccccc21 15.7%
O=C(CCS(=O)(=O)c1ccccc1)N1CCN(c2cccc(C(F)(F)F)c2)CC1 11.5%
O=C(CN1C(=O)c2ccccc2S1(=O)=O)c1cccc(Br)c1 0.6%
COc1ccc(C(=O)Nn2c(SCc3cccc([N+](=O)[O-])c3)nc3ccccc3c2=O)cc1 40.4%
COc1ccc(-c2csc(NC(=O)Cc3cc(OC)c(OC)c(OC)c3)n2)cc1OC 22.7%
COc1ccc(NC(=O)c2ccc(NCC3CCCO3)c([N+](=O)[O-])c2)cc1 (centres undefined) 13.3%
CN1C=CC(=C2C(=O)c3ccccc3C2=O)C=C1 -99%
CCOC(=O)c1ccc(CC(=O)c2ccc(O)c(O)c2O)o1 8.3%
COc1cc(OC)c(OC)cc1/C=C1\CCC(C2CCCC2)C1=O (centres undefined) 27%
CC(=O)c1cccc(NCC(=O)c2ccc(C)c([N+](=O)[O-])c2)c1 15.7%
COc1ccc(Cl)cc1NC(=O)COc1ccc(S(=O)(=O)N2CCOCC2)cc1C 11.3%
Nc1nonc1C(=O)N/N=C/c1ccc(Br)o1 4.7%
CC(C)CC(=O)Nc1cccc(C(C)O)c1 (centres undefined) -0.6%
COc1ccc(CC(NC(C)=O)C(=O)NC2CCN(C(=O)C3CCCCC3)CC2)cc1OC (centres undefined) 13.5%
Cc1ccc(-n2c(C)cc(C(=O)COc3cccnc3[N+](=O)[O-])c2C)cc1 30.3%
CCn1c(SCC(=O)N2CCc3ccccc3C2)nc2sc(C)c(C)c2c1=O 17.7%
Cc1ccc(S(=O)(=O)Nc2ccc3nc(C)sc3c2)cc1 29.3%
CCOc1ccc(C(=O)CSCC(=O)O)cc1 6.2%
